In the supplement of paper PMC8975748:
Where a name gives a salt, the structure may show the parent alone.

Each compound was assayed on Saccharomyces cerevisiae BY4741 SeMeCo community (assay: z-score of subpopulation abundance vs DMSO median, subpopulation auxotrophic for LUM; higher = larger share of this subpopulation than in DMSO controls). Details: 10 µM; 24 h; SM minimal medium; subpopulation (auxotrophy): LUM.
Description: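 Fluorescent four-plasmid SeMeCo (self-establishing metabolically cooperating S. cerevisiae BY4741 community; plasmids pH-mRuby2, pL-mWasabi, pU-eCFP, pM-TagRFP657) was grown 24 h in minimal SM medium with each Selleck FDA-approved drug at 10 µM in 384-well plates. Cells were fixed and imaged by high-content confocal microscopy. For each auxotrophic subpopulation (and the prototroph), a z-score gives the deviation from the DMSO vehicle-control population median.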

SMILES | z-score of subpopulation abundance
COc1cc2c(cc1OC)-c1cc3ccc(OC)c(OC)c3c[n+]1CC2 [Palmatine] | 1.08
COc1cc2c(cc1OC)C(=O)C(CC1CCN(Cc3ccccc3)CC1)C2 (stereo not given) [Donepezil HCl] | -0.52
Oc1c(Br)cc(Br)c2cccnc12 [Broxyquinoline] | 12.8
CCCCCCCCOc1ccccc1C(=O)Nc1ccc(C(=O)OCC[N+](C)(CC)CC)cc1 [Otilonium Bromide] | 2.14
CC1(C)S[C@@H]2[C@H](NC(=O)[C@H](N)c3ccccc3)C(=O)N2[C@H]1C(=O)O [Ampicillin Trihydrate] | 0.23
CO[C@H]1C[C@@H]2CC[C@@H](C)[C@@](O)(O2)C(=O)C(=O)N2CCCC[C@H]2C(=O)O[C@H]([C@H](C)C[C@@H]2CC[C@H](n3cnnn3)[C@H](OC)C2)CC(=O)[C@H](C)/C=C(\C)[C@@H](O)[C@@H](OC)C(=O)[C@H](C)C[C@H](C)/C=C/C=C/C=C/1C [Zotarolimus(ABT-578)] | 5.72
Cc1ccccc1OCC(O)CO (stereo not given) [Mephenesin] | -0.39
Nc1ccc(C(=O)O)c(O)c1 [4-Aminosalicylic acid] | -1.15
C[N+]1(C)[C@@H]2C[C@@H](OC(=O)C(O)(c3cccs3)c3cccs3)C[C@H]1[C@@H]1O[C@@H]12 [Tiotropium Bromide hydrate] | -0.67
COc1cccc(CCc2ccccc2OCC(CN(C)C)OC(=O)CCC(=O)O)c1 (stereo not given) [Sarpogrelate hydrochloride] | -0.21
Cc1cc(O)cc(C)c1Cl [Chloroxylenol] | 0.54
CO[C@H]1C[C@@H]2CC[C@@H](C)[C@@](O)(O2)C(=O)C(=O)N2CCCC[C@H]2C(=O)O[C@H]([C@H](C)C[C@@H]2CC[C@@H](OP(C)(C)=O)[C@H](OC)C2)CC(=O)[C@H](C)/C=C(\C)[C@@H](O)[C@@H](OC)C(=O)[C@H](C)C[C@H](C)/C=C/C=C/C=C/1C [Ridaforolimus (Deforolimus, MK-8669)] | 11
CC[C@H]1OC(=O)[C@H](C)[C@@H](O[C@H]2C[C@@](C)(OC)[C@@H](O)[C@H](C)O2)[C@H](C)[C@@H](O[C@@H]2O[C@H](C)C[C@H](N(C)C)[C@H]2O)[C@](C)(O)C[C@@H](C)CN(C)[C@H](C)[C@@H](O)[C@]1(C)O [Azithromycin] | 0.31
C[C@H]1O[C@@H](O[C@H]2[C@@H](O)C[C@H](O[C@H]3[C@@H](O)C[C@H](O[C@H]4CC[C@@]5(C)[C@H](CC[C@@H]6[C@@H]5C[C@@H](O)[C@]5(C)[C@@H](C7=CC(=O)OC7)CC[C@]65O)C4)O[C@@H]3C)O[C@@H]2C)C[C@H](O)[C@@H]1O [Digoxin] | -0.61
CCn1cc(C(=O)O)c(=O)c2cc(F)c(N3CCNC(C)C3)c(F)c21 (stereo not given) [Lomefloxacin HCl] | 1.32
CN(C)CCCN1c2ccccc2Sc2ccccc21 [Promazine hydrochloride] | 0.25
CC(C)[C@H](N)C(=O)OCCOCn1cnc2c(=O)nc(N)[nH]c21 [Valaciclovir HCl] | -0.29
Cc1c(OCC(F)(F)F)ccnc1C[S@@+]([O-])c1nc2ccccc2[nH]1 [Dexlansoprazole] | 0.16
Nc1c(CC(=O)O)cccc1C(=O)c1ccccc1 [Amfenac Sodium Monohydrate] | -0.56
Cc1ccc(O)c([C@H](CCN(C(C)C)C(C)C)c2ccccc2)c1 [Tolterodine tartrate] | 1.3

SMILES | z-score of subpopulation abundance
O=c1[nH]c(=O)n([C@H]2C[C@H](O)[C@@H](CO)O2)cc1/C=C/Br [Brivudine] | -0.74
CC(=O)OCC1=C(C(=O)O)N2C(=O)[C@@H](NC(=O)CSc3ccncc3)[C@H]2SC1 [Cephapirin Benzathine] | -0.22
Cc1cc(C)nc(O)n1.O=C(Nc1ccc([N+](=O)[O-])cc1)Nc1ccc([N+](=O)[O-])cc1 [Nicarbazin] | -0.52
Clc1ccc(CCC(Cn2ccnc2)Sc2c(Cl)cccc2Cl)cc1 (stereo not given) [Butoconazole nitrate] | 0.2
O=C1NC(=O)C(c2ccccc2)(c2ccccc2)N1 [Phenytoin] | 0.38
NC[C@H]1O[C@H](O[C@H]2[C@H](O)[C@@H](O[C@H]3O[C@H](CO)[C@@H](O)[C@H](N)[C@H]3O)[C@H](N)C[C@@H]2N)[C@H](N)C[C@@H]1O [Tobramycin] | -0.69
Cc1cc(CC(C)CC(C)(C)C)n(O)c(=O)c1 (stereo not given) [Piroctone Olamine] | 16
CN[C@H]1C(=O)N[C@@H]2Cc3ccc(cc3)Oc3cc4cc(c3O[C@@H]3O[C@H](C(=O)O)[C@@H](O)[C@H](O)[C@H]3NC(=O)CCCCCCCCC(C)C)Oc3ccc(cc3Cl)[C@@H](O)[C@@H]3NC(=O)[C@H](NC(=O)[C@@H]4NC(=O)[C@@H](NC2=O)c2cc(cc(O)c2Cl)Oc2cc1ccc2O)c1ccc(O)c(c1)-c1c(O[C@H]2O[C@H](CO)[C@@H](O)[C@H](O)[C@@H]2O)cc(O)cc1[C@@H](C(=O)NCCCN(C)C)NC3=O [Dalbavancin] | 0.72
CC[N+](C)(C)c1cccc(O)c1 [Edrophonium chloride] | 0.48
CCN1CCC[C@H]1CNC(=O)c1cc(S(N)(=O)=O)ccc1OC [Levosulpiride] | 0.3
CCN(CC)CCOCCOC(=O)C1(c2ccccc2)CCCC1 [Pentoxyverine Citrate] | -0.26
COc1cc([C@@H]2c3cc4c(cc3[C@@H](O[C@@H]3O[C@@H]5CO[C@@H](c6cccs6)O[C@H]5[C@H](O)[C@H]3O)[C@H]3COC(=O)[C@H]23)OCO4)cc(OC)c1O [Teniposide] | 1.42
O=C(O)c1cn(-c2ccc(F)cc2)c2cc(N3CCNCC3)c(F)cc2c1=O [Sarafloxacin HCl] | 0.54
N#Cc1ccc2[nH]cc(CCCCN3CCN(c4ccc5oc(C(N)=O)cc5c4)CC3)c2c1 [Vilazodone] | 0.72
C/C=C1\[C@H]2C=C(C)C[C@]1(N)c1ccc(=O)[nH]c1C2 [(-)-Huperzine A (HupA)] | -0.73
CCC(=O)Oc1ccc2c(c1)CCC1C2CCC2(C)C(OC(=O)CC)CCC12 (stereo not drawn) [Estradiol dipropionate(17-Beta-Estradiol-3,17-Dipropionate)] | -0.6
CN1C(C(=O)Nc2ccccn2)=C(O)c2ccccc2S1(=O)=O [Piroxicam] | -1.33
Nc1ccc(/N=N/c2ccccc2)c(N)n1 [Phenazopyridine HCl] | -1.8
CCCCC(F)(F)[C@@]1(O)CC[C@H]2[C@@H](CC(=O)[C@@H]2CCCCCCC(=O)O)O1 [Lubiprostone] | -0.67
CC(C)c1nc(N(C)S(C)(=O)=O)nc(-c2ccc(F)cc2)c1/C=C/[C@@H](O)C[C@@H](O)CC(=O)O [Rosuvastatin] | 1.84
